The source holds several records for some structures; these can differ, active in one and inactive in another. Active and inactive are the calls of the source. How the source made its calls: active means hit-call score of the fitted dose curve at least 0.9, where 1 is the maximum; inactive means score below 0.9.
Assays:
[1] = read-out: Vascular endothelial growth factor receptor 2 (Homo sapiens) (UniProt P35968); experiment: BSK_4H_VEGFRII: BioMAP Diversity Plus: 4H Assay for Vascular endothelial growth factor receptor 2 (VEGFR2) Biomarker Activity (AID 2283031); settings: primary human endothelial cells (HUVEC); actives raise or lower the signal;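 on AC50: cell-surface VEGFR2 protein level quantified by ELISA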
In short: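 HUVEC (human primary), 4H system; 24 h post-dose; VEGFRII by ELISA; bidirectional curve fit vs DMSO baseline; gain or loss of signal scored.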

[2] = read-out: Human Leukocyte Antigen - DR isotype (HLADR), HLA-DRA (gene 3122); experiment: BSK_BE3C_HLADR: BioMAP Diversity Plus: BE3C Assay for Human Leukocyte Antigen - DR isotype (HLADR) Biomarker Activity (AID 2283032); settings: primary human bronchial epithelial cells; actives raise or lower the signal
In short: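 Cell-surface HLA-DR ELISA readout at 24 h after dosing in the BE3C primary human lung bronchial epithelial system; gain or loss of signal against DMSO, with parallel sulforhodamine B staining of total protein for overt cytotoxicity.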

[3] = read-out: Vascular cell adhesion molecule 1 (VCAM1), VCAM1 (gene 7412); experiment: BSK_4H_VCAM1: BioMAP Diversity Plus: 4H Assay for Vascular cell adhesion molecule 1 (VCAM1) Biomarker Activity (AID 2283033); settings: primary human endothelial cells (HUVEC); actives raise or lower the signal
In short: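 VCAM-1 ELISA read 24 h after chemical dosing of HUVEC in the BioMAP 4H system, with gain or loss of signal fitted relative to DMSO. Parallel SRB staining (560 nm) checked overt cytotoxicity.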

[4] = read-out: Interferon-gamma inducible Protein 10 (IP10), CXCL10 (gene 3627); experiment: BSK_BE3C_IP10: BioMAP Diversity Plus: BE3C Assay for Interferon-gamma inducible Protein 10 (IP10) Biomarker Activity (AID 2283034); settings: primary human bronchial epithelial cells; actives raise or lower the signal
In short: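 IP-10 quantified by ELISA in human primary bronchial epithelial cell cultures at 24 hours post-dosing. Gain or loss of signal fitted relative to DMSO; parallel SRB staining assessed overt cytotoxicity.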

[5] = read-out: Monokine induced gamma interferon (MIG), CXCL9 (gene 4283); experiment: BSK_BE3C_MIG: BioMAP Diversity Plus: BE3C Assay for Monokine induced gamma interferon (MIG) Biomarker Activity (AID 2283035); settings: primary human bronchial epithelial cells; actives raise or lower the signal;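 further: MIG protein measured by ELISA in BE3C cultures after 24 h of dosing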
In short: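 Dose cells (human primary bronchial epithelial), incubate 24 h, quantify MIG by ELISA, then fit concentration–response in both directions relative to DMSO control.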

[6] = read-out: Transforming growth factor beta 1 (TGFb1), TGFB1 (gene 7040); experiment: BSK_BE3C_TGFb1: BioMAP Diversity Plus: BE3C Assay for Transforming growth factor beta 1 (TGFb1) Biomarker Activity (AID 2283036); settings: primary human bronchial epithelial cells; actives raise or lower the signal
In short: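 ELISA readout of TGF-b1 from human lung bronchial epithelial primary cells, taken 24 h post-treatment. Gain or loss of signal fitted relative to DMSO baseline, with parallel SRB staining for overt cytotoxicity.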

[7] = read-out: urokinase plasminogen activator (uPA), PLAU (gene 5328); experiment: BSK_BE3C_uPA: BioMAP Diversity Plus: BE3C Assay for urokinase plasminogen activator (uPA) Biomarker Activity (AID 2283038); settings: primary human bronchial epithelial cells; actives raise or lower the signal
In short: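 ELISA read-out of uPA in human lung primary bronchial epithelial cultures, 24 h post-dosing. Gain or loss of signal fitted bidirectionally relative to DMSO baseline; cytotoxicity checked in parallel cultures via SRB total protein stain.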

[8] = read-out: Urokinase-type plasminogen activator receptor (uPAR), PLAUR (gene 5329); experiment: BSK_BE3C_uPAR: BioMAP Diversity Plus: BE3C Assay for Urokinase-type plasminogen activator receptor (uPAR) Biomarker Activity (AID 2283039); settings: primary human bronchial epithelial cells; actives raise or lower the signal
In short: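 uPAR levels were measured by ELISA after 24 h compound treatment of primary human bronchial epithelial cells, fitted in both directions relative to DMSO. Parallel SRB staining served as the cytotoxicity read-out.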

[9] = read-out: Interleukin-6 (IL6), IL6 (gene 3569); experiment: BSK_CASM3C_IL6: BioMAP Diversity Plus: CASM3C Assay for Interleukin-6 (IL6) Biomarker Activity for (AID 2283040); settings: primary human coronary artery smooth muscle cells; actives raise or lower the signal
[10] = read-out: Plasminogen activator inhibitor-1 (PAI1), SERPINE1 (gene 5054); experiment: BSK_BE3C_PAI1: BioMAP Diversity Plus: BE3C Assay for Plasminogen activator inhibitor-1 (PAI1) Biomarker Activity (AID 2283037); settings: primary human bronchial epithelial cells; actives raise or lower the signal
In short: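 PAI-1 was measured by ELISA in human primary bronchial epithelial cultures 24 h after chemical dosing, with cytotoxicity checked by SRB total-protein staining in parallel cultures. Activity was fitted in both directions relative to DMSO.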

Measured: AC50

COc1cc(C(C)C)c2c(c1)S(=O)(=O)N(COc1cc(=O)n3cccc(OCCN4CCCCC4)c3n1)C2=O
active: [2] 6.88 µM | [3] 5 µM | [4] 7.41 µM | [7] 8.13 µM
not listed: [10]
inactive: all other assays above

O=c1[nH]cnc2c1ncn2[C@H]1CC[C@@H](CO)O1
not listed: [7]
inactive: all other assays above

FC(F)(F)C(F)(F)C(F)(F)C(F)(F)C(F)(F)C(F)(F)I
not listed: [6] | [10]
inactive: all other assays above

Cc1ncc([C@@H](CCCCCCc2ccc3c(n2)NCCC3)CC(=O)O)cn1
not listed: [5]
inactive: all other assays above

CCCCCCCC/C=C\CCCCCCCC(=O)OC[C@@H](O)[C@H]1OC[C@H](O)[C@H]1O
not listed: [10]
inactive: all other assays above

CCCCCCCCCCCCCCO
active: [1] 32.6 µM | [3] 34.2 µM
not listed: [7]
inactive: all other assays above

C[Si](C)(C)C(F)(F)C(F)(F)C(F)(F)F
not listed: [6] | [7] | [10]
inactive: all other assays above

CC(C)CC(C)O (configuration not stated)
not listed: [7] | [10]
inactive: all other assays above

O=S(=O)(O)c1ccc(N=Nc2c(O)ccc3cc(S(=O)(=O)O)ccc23)cc1
not listed: [5]
inactive: all other assays above

c1ccc2cc3ccccc3cc2c1
inactive: all assays above

CCCCOC(=O)c1ccccc1
not listed: [7]
inactive: all other assays above

OC[C@H]1O[C@@H]2O[C@H]3[C@H](O)[C@@H](O)[C@@H](O[C@H]4[C@H](O)[C@@H](O)[C@@H](O[C@H]5[C@H](O)[C@@H](O)[C@@H](O[C@H]6[C@H](O)[C@@H](O)[C@@H](O[C@H]7[C@H](O)[C@@H](O)[C@@H](O[C@H]1[C@H](O)[C@H]2O)O[C@@H]7CO)O[C@@H]6CO)O[C@@H]5CO)O[C@@H]4CO)O[C@@H]3CO
not listed: [7] | [10]
inactive: all other assays above

O=C(O)c1cccc(C[C@@H]2COc3ccc(OCc4nc5cc(F)ccc5s4)cc3[C@@H]2O)c1
not listed: [5]
inactive: all other assays above

CC(C)c1nnc2ccc(-c3ocnc3-c3cc(F)ccc3F)cn12
active: [9] 0.552 µM
not listed: [10]
inactive: all other assays above

CCCCCCCCCC
not listed: [7] | [10]
inactive: all other assays above

c1ccc2ncccc2c1
not listed: [7]
inactive: all other assays above

CCCCCCOC(=O)CC(CC(=O)OCCCCCC)(OC(=O)CCC)C(=O)OCCCCCC
not listed: [7]
inactive: all other assays above

FC(F)C(F)(F)COCC1CO1 (configuration not stated)
inactive: [1] | [2] | [3] | [4] | [5] | [10] | [8] | [9]
active: [2] 45.8 µM

CC(C)C(=O)Nc1ccc([N+](=O)[O-])c(C(F)(F)F)c1
not listed: [5]
inactive: all other assays above

CCCCN1C(=O)[C@@H]([C@H](O)C2CCCCC2)NC(=O)C12CCN(Cc1ccc(Oc3ccc(C(=O)O)cc3)cc1)CC2
not listed: [10]
inactive: all other assays above

CCCOc1ccc(S(=O)(=O)N2CCN(CC)CC2)cc1-c1nc2c(CC)n(Cc3ccccn3)nc2c(=O)[nH]1
not listed: [7]
inactive: all other assays above

CCCCCCCCCCCCCCCCOS(=O)(=O)O
inactive: [1] | [3] | [5] | [9]
active: [2] 15.1 µM | [4] 10.5 µM | [6] 16 µM | [7] 15.7 µM | [8] 16.1 µM

CCCCC(CC)C(=O)OCCOCCOCCOC(=O)C(CC)CCCC (configuration not stated)
not listed: [7]
inactive: all other assays above

COc1cc2c(c(OC)c1OC)-c1ccc(OC)c(=O)cc1[C@@H](NC(C)=O)CC2
active: [2] 0.47 µM | [10] 0.148 µM | [9] 0.148 µM
inactive: all other assays above

CCCCCCCC1CCC(=O)O1 (configuration not stated)
inactive: all assays above

CCCCCOC(C)=O
not listed: [10]
inactive: all other assays above

O=C(O)c1ccc2c(c1)nc(C(=O)NC1CCN(C3CC3)CC1)n2Cc1cc(-c2ccc(Cl)s2)on1
inactive: all assays above

Cc1ccc(S(=O)(=O)NC(=O)NN2CCCCCC2)cc1
not listed: [1] | [7]
inactive: all other assays above

CCCC(CCC)C(=O)O
not listed: [1]
inactive: all other assays above

FC(F)(F)COC(OCC(F)(F)F)OCC(F)(F)F
not listed: [5] | [6] | [7]
inactive: all other assays above

CCCCCCCCN(C)C
not listed: [5] | [7] | [10]
inactive: all other assays above

C[C@@H](Oc1ccc(CNC(=O)c2cccnc2Oc2ccc3c(c2)OCO3)c(F)c1)C(=O)O
not listed: [1] | [10]
inactive: all other assays above

O=C(O)c1cccc(C(=O)O)c1
not listed: [1] | [7]
inactive: all other assays above

CCc1cccc(CC)c1N
not listed: [1]
inactive: all other assays above

Cc1cccc(O)c1C
not listed: [5] | [7] | [10]
inactive: all other assays above

CCOc1ccc2[nH]cc(C(=O)NCc3ccccc3)c(=O)c2n1
not listed: [1]
inactive: all other assays above

OC(O)(C(F)C(O)(O)C(F)(F)F)C(F)(F)F
not listed: [5] | [6] | [7]
inactive: all other assays above

CCN(CC)C(=S)SSC(=S)N(CC)CC
inactive: [9]
active: [1] 26.8 µM | [2] 8.96 µM | [3] 32.4 µM | [4] 25.5 µM | [6] 17.9 µM | [8] 22.6 µM

Reference: PubChem BioAssay (EPA / NIEHS)
